According to the supplement of paper PMC11417369:
± gives the standard deviation of the averaged measurements. In all, about 25,000 sequences were measured (“ln(normalized median fluorescence intensity)”: median about 7.9, highest 2% from about 11 on). For the sample, the highest values were picked, then their nearest neighbours and some sequences at random.

What follows are sequences tested on PfAP2-I AP2 domain 3 (GST-tagged) (assay: gcPBM binding intensity (ln(normalized median fluorescence intensity)); higher = stronger DNA binding).
Method in brief: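 Binding intensity is the highest Masliner-normalised natural-log median intensity over replicate spots in either probe orientation. To obtain it, GST-tagged P. falciparum DNA-binding domains made in E. coli were incubated for 1 h on an Agilent 4 × 180k array of primer-extended double-stranded 36-bp intergenic genomic probes plus negative controls. Detection used Alexa488 anti-GST antibody with scanning at 488 nm.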

Sequence	gcPBM binding intensity (ln)
ATATATATATATATGGTGCATGAAAATTTACTTTGA	10.11 ± 0.085
CATCAAGTGAATTGTTGTACTTTACATTGTTTTTAT [XGTACX_site7261]	7.89 ± 0.69
GTTATAACTCAAATATGTACATATTATAAAACATAT [XGTACX_site6693]	7.92 ± 0.47
TATTAATAATTAAGTTGTACATTAATTAATATACTG [XGTACX_site6994]	7.46 ± 0.41
AATGAGAAGGACTGCACACTAAAATGGAAGGAGAAA [CACACA_site1575]	8.28 ± 0.79
ATATATATTAATTTTGTGCACAAATGGAAATGTTTG [GTGCAC_site9971]	11 ± 0.2
CCATTAAGACACATTGCACACGTGCACCCATAGAAA [CACACA_site4388]	10.79 ± 0.021
AAAAAAAAAATTTAGGTGCATACAAATAAATTATAT [GTGCAC_site9521]	10.2 ± 0.48
TATAATATTAATGACTGTACTCATACGTATATTTAT [XGTACX_site5493]	7.79 ± 0.3
TATATTAACAAAATGGTGCAATAATTTCTATATTGT [GTGCAC_site9430]	11.2 ± 0.54
TATATATATATATAGGTGCAATATTGAAAAAATATC [GTGCAC_site9535]	11.3 ± 0.47
TAATAAAATATGTACGTGCACATAATTATACTAAAA	10.3 ± 0.18
ATAAAACGTACAATGGTGCATATAAATAATATATAT [GTGCAC_site9960]	11 ± 0.52
ATCATATTTTTATGTGTGCACTTTTTTTTTTTTTTT [GTGCAC_site9555]	10.25 ± 0.014
TTCAATAGGTATAATTGTACTTAATAATATATTGTT [XGTACX_site8363]	7.53 ± 0.42
AGAATTAAAATAAAGGTGCATTTTTTTGTTTCATGT	9.94 ± 0.23
TGTTCTATTCTATTATTATTTACAAATTATAAATAA [GTGCAC_negctrl_site232]	7.89 ± 0.37
AATATTATATATATGGGTACTAATTCCTTTAATTTC [XGTACX_site102]	7.45 ± 0.53
GAAATAAAAAGAAATGCATGTAATTTTTTTTTTTTT [TGCATGCA_site928]	7.61 ± 0.83
CTTATAAGAATACTAGTGCACATAATTTAACGAAAA	11 ± 0.59
TCTACAATTATAATTACACACTATAAAAAAGAAAGA [CACACA_site2984]	7.96 ± 0.35
TTTTTTGCTAAGTGTACACAAATGTTTATTAATTTA [CACACA_site5859]	8.42 ± 0.27
ATATAAATATATTGCACACACAATTATTATTATTAT [CACACA_site7147]	10.1 ± 0.45

Sequence	gcPBM binding intensity (ln)
ATCAACATTATGGTTAGTACTTAGTGAATTGTTAAT [XGTACX_site4926]	7.63 ± 0.59
TGTGAAAATTATGGGGCATGCAATACTTTAAAAATA [TGCATGCA_site653]	7.98 ± 0.72
ACATATCGGGTGCATTAACACACATTTATTTGAATA [CACACA_site8736]	11.8 ± 0.52
TTAATTATGGACAGGGTGCACATGAATAATAATACC	11 ± 0.18
TTTTTTTTTCTTCTTTTCAAATTTAAGAAATTATAA [CACACA_negctrl_site18]	7.55 ± 0.57
TATATTCTTTATAGGTGTACTTAATAAATAAAAAAT [XGTACX_site5378]	8.11 ± 0.23
TATATATGTATGTATGTACACACAAAAAATGGAATA [CACACA_site9235]	8.05 ± 0.45
TTTGTTTTTTTGAGAGTGCAATATATATAAAAAGGG [GTGCAC_site9691]	11.2 ± 0.64
TATATATATTAAAAAGTGCATTATTCATATTATATA [GTGCAC_site9400]	11.1 ± 0.73
TACAATCTAAAATACACACGCACACCGAAAAAAAAA [CACACA_site3520]	8.13 ± 0.37
AAACAAAAAATATATACACACTAAACATAAAAAAAA [CACACA_site4185]	7.81 ± 0.65
AAAAAAAAAAAAAACATACACACATTGAACTTTTAT [CACACA_site3251]	8.18 ± 0.54
ATGTTAATAACTTGTGGTACTGTTATAATTTAGTAA [XGTACX_site2114]	7.71 ± 0.42
TATAAATCTATAAATGCACACAAGGGAAGAAAAACG [CACACA_site2965]	9.46 ± 0.26
AATTAATAAGAAAGGTGTACAGAAAAAAAAAAATAT [XGTACX_site2106]	8.46 ± 0.43
GACATATTCCCCCCCACACACACACCCACATACATA [CACACA_site2302]	10.8 ± 0.26
ATATATATATATAATGCACACATTATAAATTATGTA [CACACA_site5802]	11.1 ± 0.26
TTTTATTTCTTTGCACCATTTTAAATACAAACAAAT [CACACA_negctrl_site1553]	11.1 ± 0.79
AATAATAAAAATATTGTGCACTTGTATATTTATTAT [GTGCAC_site9963]	11 ± 0.11
CGGACATACTAACGGACACACGTAAGAAAAAAAAAG [CACACA_site4504]	7.79 ± 0.58
ACTAATAATTTGTCGGTGCATAAAATTATTTTTATT [GTGCAC_site9840]	10.8 ± 0.43
ATATATATGTATACATGTACATATTTTATTATGTGC [XGTACX_site7207]	7.9 ± 0.61
CACAAAAATAAACACACACACATATATATATATATA [CACACA_site4704]	9.39 ± 0.42

Sequence	gcPBM binding intensity (ln)
AGTAATTATTTTAGAGTGCATAGTTTTTTAATAAAT	9.54 ± 0.18
TATATATATATATATGTGCACATTTATTGCCTTTGC	9.76
TAAATTAAAAAAAAAAACAAAAAAAAAGCAACAAAA [CACACA_negctrl_site1318]	7.67 ± 0.57
TTTCTAGTTACAAGAGTGCATAATATATAAAAATAA [GTGCAC_site9874]	10.9 ± 0.56
ACTATAAATATATAAATATATATATATATATATATA [GTGCAC_negctrl_site65]	9.34 ± 0.8
ATATTTTTTACTATTACACACAAGGGATTATTATTT [CACACA_site3915]	7.99 ± 0.69
GGTATTTTCACATATAGTACACAAAAATAAAATAAA [XGTACX_site2139]	8.48 ± 0.099
ATAACTTTTTAAAAGACACACATAAGAAAAACAAAA [CACACA_site723]	8.08 ± 0.64
TGTATGTTATATACAACACACAAAAAAAAACAAGTT [CACACA_site301]	7.62 ± 0.7
AAAAAAAAAAAAAGTGCACACTTTTAATATAAATAT [CACACA_site3314]	10 ± 0.35
TAATATACATATATATGTACATATATATATATATAT [XGTACX_site2684]	9.09 ± 0.47
TTAAAATGAAGAAGTGCACACATATATATATTTATA [CACACA_site8063]	9.67 ± 0.18
TTCTATATATTATATGCATGTAAAACATATTAAAAT [TGCATGCA_site662]	7.93 ± 0.61
ATTTATTTGAAGAATTGTACTAAATTATATAGCGGT [XGTACX_site4998]	7.94 ± 0.49
ACTTAGGAAATAAAACGTACATTAAATATATACATA [XGTACX_site2990]	7.84 ± 0.35
CATATTATTATTTTGGTGCATACTTATATATATTTT	9.53 ± 0.085
AAAAAATTAACGAGTGCACACATATTTAGATAAAAT [CACACA_site8958]	9.86 ± 0.18
TATATTTATGTATATGTGCACATAAATTTAAGAATG [GTGCAC_site9512]	9.68 ± 0.19
TAAATTTTAATATGCACACAAAATGTTATATTAAAA [CACACA_site4366]	9.13 ± 0.35
ATGTCTATAATAAGAACACACATATATTTAATTTAA [CACACA_site7394]	7.64 ± 0.44
CTATATTTCGTTGGACGTACAAATGTGATAATTAGG [XGTACX_site3232]	8.06 ± 0.46
ATATTACAAATATAATGTACAAAATATAAATATGCA [XGTACX_site8106]	7.62 ± 0.3
ATTTTTGTTATTACATGTACCCATAATTATTATTAA [XGTACX_site3558]	8.58 ± 0.75

Sequence	gcPBM binding intensity (ln)
ATATTTTATTTAATTACACACAATATTGCAATTTGT [CACACA_site669]	8.35 ± 0.53
AGGATACACGGACACACACACATATAGATTTATATA [CACACA_site6552]	8.14 ± 0.2
AAGGAAAATTTTTGGTGTACACAAAAAAATCCAAAA [XGTACX_site3596]	8.46 ± 0.057
ATTATTTGTTTAATGAGTACGAAGACAAATTTTACC [XGTACX_site5223]	8.12 ± 0.49
ATATATATTTCTTAAAGTACATAATAATAAAAATAT [XGTACX_site8981]	7.79 ± 0.44
AGTGCATAATATTTATGTACGTATCACATATATTTT [XGTACX_site5166]	11.3 ± 0.83
TTTTAGTTAATTCATGCATGTAAAGTTTTATTTATA [TGCATGCA_site252]	7.72 ± 0.54
AAATTTGGCAAACACACACACACACCCACAGAGACA [CACACA_site4490]	8.305 ± 0.021
AAATAAAAAAGTAGTACACACTTCACGATATTTTTT [CACACA_site6015]	7.89 ± 0.43
AACGGGTAATGCACAAAAAAAAAAAAATAAAATAAA [TGCATGCA_negctrl_site474]	11.4 ± 1
ATCGGTAATATTAACACACACATTTATTTATATTTA [CACACA_site6638]	7.96 ± 0.58
ATGTATATATATATATGTACTAATTAGTAATTTACG [XGTACX_site6276]	7.87 ± 0.32
CATTAACAAATAAATGCACACATATATATAAATAAT [CACACA_site7892]	9.51 ± 0.35
AAATAAAATAATAAAACATGCAAAAATAATGATTTA [TGCATGCA_site415]	7.71 ± 0.76
TGGGCACCCATATACACACACAAATACAATGATAAA [CACACA_site4762]	7.78 ± 0.28
TATTATAATAAAATATGTACACACATACACACATAT [XGTACX_site2360]	7.98 ± 0.41
GAGTGAAATATGCAAACACACACGAGAAAAATGTAT [CACACA_site3196]	8.09 ± 0.85
TATATATATATATATGTGCACATTTTATTAAAATGT	9.87 ± 0.15
AAAAAGGTTAAGGTAGTGCATAATAAAGAATATTAA	11 ± 0.45
ATAACAAAAATCCTTGTGCACTATTTTAATAGAGTC	11.4 ± 0.12
ATATATATATATTTTACACACAATGGAGAAAAAAAT [CACACA_site644]	9.01 ± 0.092
AATTTAATATAATGCACACATAAAAAAAAATTCAAA [CACACA_site2062]	11 ± 0.79
TCCGCATGTACATGGGTGCACATAACACCCATTTAA [GTGCAC_site9881]	10.4 ± 0.44
